Source: PubChem BioAssay (NCI)
Compounds without any hit were thinned out: in the full panel of roughly 83,000, 20% have a hit.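 The endpoint reported here, percent growth, reads 100 for growth as untreated, 0 for no net growth and -100 for all cells dead.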 Unmarked numbers belong to inactive results. Activity calls are given as the source filed them. How the source made its calls: active means growth percent below 10; inactive means the rest.

Key:
Experiment in all cases: NCI-60 one-dose screen, 48 h (100 = growth as untreated, 0 = no growth, -100 = all killed)
Details in all cases: 10 µM unless noted
[1] = tested on: NCI-H226 lung
[2] = tested on: NCI-H322M lung
[3] = tested on: HOP-62 NSCLC
[4] = tested on: NCI-H460 lung
[5] = tested on: HOP-92 NSCLC
[6] = tested on: NCI-H522 lung
[7] = tested on: A549/ATCC NSCLC
[8] = tested on: 786-0 renal
[9] = tested on: COLO 205 colon
[10] = tested on: DU-145 prostate

COc1cc(OC)c(C2SCC(=O)N2Nc2ncnc3ccccc23)cc1OC (stereo not given)
growth [1]: 107%
growth [2]: 96.4%
growth [3]: 100%
growth [4]: 111%
growth [5]: 147%
growth [6]: 98.9%
growth [7]: 104%
growth [8]: 104%
growth [9]: 113%
growth [10]: 106%

O=C(Nc1nc2ccc(O)cc2s1)c1cccc(C(F)(F)F)c1
growth [1]: 84.2%
growth [2]: 84.3%
growth [3]: 88.6%
growth [4]: 56.7%
growth [5]: 69%
growth [6]: 35.6%
growth [7]: 57%
growth [8]: 77.1%
growth [9]: 107%
growth [10]: 65.9%

CCCCCCNC(=O)Oc1ccc(/C(=C(/C)c2ccccc2)c2ccc(OCCN3CCCCCC3)cc2)cc1
growth [1]: 76.7%
growth [2]: 87.5%
growth [3]: 78.6%
growth [4]: 6.58% (active)
growth [5]: 12.5%
growth [6]: 85%
growth [7]: 63.1%
growth [8]: -0.48% (active)
growth [9]: 21.7%
growth [10]: 68.2%

CN1CCc2c(sc3ncnc(N/N=C/c4ccc(Cl)c(Cl)c4)c23)C1
growth [1]: 56.9%
growth [2]: -3.96% (active)
growth [3]: 69.7%
growth [4]: 0.478% (active)
growth [5]: 37.4%
growth [6]: 89.9%
growth [7]: 21.8%
growth [8]: -57.1% (active)
growth [9]: 36.1%
growth [10]: 48.9%

CN(C)c1ccc(/C=c2\sc3nc4ccccc4n3c2=O)cc1
growth [1]: 105%
growth [2]: 90.8%
growth [3]: 108%
growth [4]: 105%
growth [5]: 103%
growth [6]: 102%
growth [7]: 117%
growth [8]: 98.5%
growth [9]: 111%
growth [10]: 110%

Cc1nc(-c2cc3ccccc3oc2=O)ccc1C(=O)/C=C/c1ccc(Cl)c(Cl)c1
growth [1]: 108%
growth [2]: 104%
growth [3]: 107%
growth [4]: 100%
growth [5]: 95.4%
growth [6]: 98.9%
growth [7]: 107%
growth [8]: 99.3%
growth [9]: 113%
growth [10]: 102%

N/C(=N\c1nc2c(Br)cccc2s1)C(Br)Br
growth [1]: 48.9%
growth [2]: 31.8%
growth [3]: 39.8%
growth [4]: -20.4% (active)
growth [5]: -3.75% (active)
growth [6]: -75.1% (active)
growth [7]: 21.8%
growth [8]: -14.3% (active)
growth [9]: 1.7% (active)
growth [10]: -21.8% (active)

COc1cccc(NC2=CC(=O)C(C)=C(C)C2=O)c1
growth [1]: 97%
growth [2]: 102%
growth [3]: 106%
growth [4]: 101%
growth [5]: 104%
growth [6]: 49.8%
growth [7]: 101%
growth [8]: 95.8%
growth [9]: 103%
growth [10]: 113%

COc1ccc(N/N=C/c2c(-c3ccc(S(C)(=O)=O)cc3)nc3ccccn23)cc1
growth [1]: 71%
growth [2]: 50%
growth [3]: 57.4%
growth [4]: 21.8%
growth [5]: 23%
growth [6]: 3.48% (active)
growth [7]: 36.9%
growth [8]: 48%
growth [9]: 55.1%
growth [10]: 40.1%

CN(C)CCCOc1c2ccc(Cl)cc2nc2c1oc1ccccc12
growth [1]: -0.673% (active)
growth [2]: -13.1% (active)
growth [3]: 7.02% (active)
growth [4]: 7.64% (active)
growth [5]: -4.3% (active)
growth [6]: -39.6% (active)
growth [7]: 10%
growth [8]: 6.22% (active)
growth [9]: -59.3% (active)
growth [10]: 5.28% (active)

O=C(CSc1nc2sc3c(c2c(=O)n1-c1ccc(Cl)cc1)CCCC3)N/N=C/c1ccc(F)cc1
growth [1]: 113%
growth [2]: 104%
growth [3]: 105%
growth [4]: 81.4%
growth [5]: 97.3%
growth [6]: 100%
growth [7]: 88.1%
growth [8]: 98.9%
growth [9]: 117%
growth [10]: 82.1%

CCOC(=O)c1c(Nc2ccccc2)nn2c(N)c(C#N)c(-c3ccc(F)cc3)nc12
growth [1]: 90.6%
growth [2]: 101%
growth [3]: 91.7%
growth [4]: 86.8%
growth [5]: 99.5%
growth [6]: 90.5%
growth [7]: 96.1%
growth [8]: 80.8%
growth [9]: 93.4%
growth [10]: 83.2%

CC(C)(C)Nc1nc2c(OCCc3ccccc3)cccn2c1-c1ccccc1Cl
growth [1]: -0.3% (active)
growth [2]: 8.57% (active)
growth [3]: -22.1% (active)
growth [4]: 0.335% (active)
growth [5]: -74.8% (active)
growth [6]: -13.4% (active)
growth [7]: 11.6%
growth [8]: 6.01% (active)
growth [9]: -76.6% (active)
growth [10]: 21.1%

N#Cc1nc(-c2ccccc2)oc1S(=O)(=O)N1CCN(CCc2ccccn2)CC1
growth [1]: 98.1%
growth [2]: 95.6%
growth [3]: 109%
growth [4]: 100%
growth [5]: 38.1%
growth [6]: -66% (active)
growth [7]: 103%
growth [8]: 8.4% (active)
growth [9]: 30.1%
growth [10]: 75.4%

CS(=O)(=O)c1ccc(-c2nc3ccccn3c2/C=N/Nc2nc(-c3ccc(Cl)cc3)cs2)cc1
growth [1]: 108%
growth [2]: 111%
growth [3]: 109%
growth [4]: 102%
growth [5]: 96.4%
growth [6]: 96.2%
growth [7]: 98.2%
growth [8]: 79.8%
growth [9]: 112%
growth [10]: 106%

CN(C)CCCNc1c2ccc(Cl)cc2nc2c1oc1ccc(Cl)cc12
growth [1]: 25.7%
growth [2]: 2.57% (active)
growth [3]: 47.7%
growth [4]: -31.2% (active)
growth [5]: 21.8%
growth [6]: 16.7%
growth [7]: -38.4% (active)
growth [8]: -85.3% (active)
growth [9]: 34.2%
growth [10]: -48.8% (active)

CCOC(=O)c1csc(NC(=O)CSc2nc3sc4c(c3c(=O)n2-c2ccc(Cl)cc2)CCCC4)n1
growth [1]: 101%
growth [2]: 101%
growth [3]: 101%
growth [4]: 100%
growth [5]: 77.8%
growth [6]: 93.3%
growth [7]: 98.6%
growth [8]: 103%
growth [9]: 133%
growth [10]: 107%

COc1cc(-c2nc3ccc(-c4nnc(SCC(=O)Nc5ccc(C(C)=O)cc5)o4)cc3[nH]2)cc(OC)c1OC
growth [1]: 105%
growth [2]: 99.5%
growth [3]: 98.7%
growth [4]: 103%
growth [5]: 92.5%
growth [6]: 99.5%
growth [7]: 99.9%
growth [8]: 106%
growth [9]: 110%
growth [10]: 115%

Cn1cc(-c2cc(N)n3nc(-c4cn(C)c5ccc(F)cc45)cc3n2)c2cc(F)ccc21
growth [1]: 106%
growth [2]: 71.2%
growth [3]: 92%
growth [4]: -23.2% (active)
growth [5]: 75.7%
growth [6]: 28.6%
growth [7]: 18.5%
growth [8]: -87.7% (active)
growth [9]: 115%
growth [10]: 44.8%

Fc1ccc(-c2nc(C(Cl)Cl)nc3cc(-c4ccccc4)nn23)cc1
growth [1]: 74.7%
growth [2]: -41.6% (active)
growth [3]: -19.5% (active)
growth [4]: -67.6% (active)
growth [5]: 12.8%
growth [6]: -41.4% (active)
growth [7]: -45.1% (active)
growth [8]: 70%
growth [9]: -76.3% (active)
growth [10]: -18.2% (active)

CS(=O)(=O)Nc1ccc(-c2nn(-c3ccc(S(C)(=O)=O)cc3)cc2/C=C/C(=O)c2ccc(NC(=O)CO[N+](=O)[O-])cc2)cc1
growth [1]: 89.3%
growth [2]: 102%
growth [3]: 100%
growth [4]: 110%
growth [5]: 103%
growth [6]: 99.1%
growth [7]: 101%
growth [8]: 102%
growth [9]: 114%
growth [10]: 116%

C#Cc1nc(C2=C(C)C(OC(C)=O)/C(=N/OC(C)=O)C2)cs1 (stereo not given)
growth [1]: 96.1%
growth [2]: 116%
growth [3]: -46.9% (active)
growth [4]: 36.1%
growth [5]: -79.9% (active)
growth [6]: -86.2% (active)
growth [7]: 69.7%
growth [8]: -87.9% (active)
growth [9]: 51.3%
growth [10]: 67%

COc1cc(OC)c(S(=O)(=O)NNC(=O)c2ccncc2)cc1C(=O)/C=C/c1ccc(C)cc1
growth [1]: 89.5%
growth [2]: 62.3%
growth [3]: 103%
growth [4]: 63.4%
growth [5]: 42.1%
growth [6]: 84.9%
growth [7]: 93.4%
growth [8]: 57.1%
growth [9]: 99%
growth [10]: 83.1%

COc1ccc(-c2nc3ccc(-c4nnc(SCC(=O)Nc5ccc(C(C)=O)cc5)o4)cc3[nH]2)cc1
growth [1]: 100%
growth [2]: 110%
growth [3]: 113%
growth [4]: 103%
growth [5]: 114%
growth [6]: 103%
growth [7]: 112%
growth [8]: 105%
growth [9]: 113%
growth [10]: 110%

COc1cc(/C=C/C(=O)c2cc(OC)c(OC)c(OC)c2)ccc1OCc1ccc(F)cc1
growth [1]: 49.5%
growth [2]: 49.7%
growth [3]: 36.2%
growth [4]: 54%
growth [5]: 44.7%
growth [6]: 56.4%
growth [7]: 51.2%
growth [8]: 62.8%
growth [9]: 70%
growth [10]: 58.3%

COc1ccc(-n2c(SCC(=O)Nc3ccc(-c4nc5ccccc5[nH]4)cc3)nc3ccccc3c2=O)cc1
growth [1]: 48.5%
growth [2]: 51.9%
growth [3]: 89.4%
growth [4]: -55.9% (active)
growth [5]: -33.3% (active)
growth [6]: -32.9% (active)
growth [7]: -24.4% (active)
growth [8]: -95.4% (active)
growth [9]: 77.5%
growth [10]: 6.71% (active)

N#Cc1c(-c2ccc(Cl)cc2)nc(SCc2ccc([N+](=O)[O-])cc2)nc1N1CCNCC1
growth [1]: 85.2%
growth [2]: 40.5%
growth [3]: 57.1%
growth [4]: -66.6% (active)
growth [5]: -8.29% (active)
growth [6]: 64.1%
growth [7]: 5.31% (active)
growth [8]: -50% (active)
growth [9]: -82% (active)
growth [10]: 0.384% (active)
